A number with no mark means an inactive call.

Holding throughout (experiment): log2 ratio of Biotin-Ahx-Ub-VS probe labelling (fragment/DMSO); higher = less target engagement (more negative = stronger competition), active = hit call of the paper (q ≤ 0.05, log2 ratio ≤ -1)
Details in all cases: compound concentration: 200 uM; treatment time: 3 h

One test has as its target T1, OTUD6B (UniProt Q8N6M0).
T1 sequence (whole entry): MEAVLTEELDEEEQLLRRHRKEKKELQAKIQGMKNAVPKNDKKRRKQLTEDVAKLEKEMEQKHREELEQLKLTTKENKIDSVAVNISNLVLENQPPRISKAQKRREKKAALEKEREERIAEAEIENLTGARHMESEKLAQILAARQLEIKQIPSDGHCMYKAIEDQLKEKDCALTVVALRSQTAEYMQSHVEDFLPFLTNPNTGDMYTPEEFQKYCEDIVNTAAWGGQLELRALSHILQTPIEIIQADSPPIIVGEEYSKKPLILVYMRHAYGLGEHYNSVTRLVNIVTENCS
The method, boiled down: (§1)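 Triplicate samples of HEK293T lysate, 495 µg each, received fragment at 200 µM or vehicle for 3 h, followed by Biotin-Ahx-Ub-VS (0.5 µM final) for 1 h. After NeutrAvidin enrichment of labelled DUBs and LysC/trypsin digestion, peptides were run by diaPASEF LC-MS/MS. The values are average log2 fragment/vehicle ratios from global-median-normalised Spectronaut label-free quantities, tested by unpaired t-test on proteins having ≥2 unique peptides.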

Another test addresses T2, OTUD7B (UniProt Q6GQQ9).
T2 sequence (whole entry): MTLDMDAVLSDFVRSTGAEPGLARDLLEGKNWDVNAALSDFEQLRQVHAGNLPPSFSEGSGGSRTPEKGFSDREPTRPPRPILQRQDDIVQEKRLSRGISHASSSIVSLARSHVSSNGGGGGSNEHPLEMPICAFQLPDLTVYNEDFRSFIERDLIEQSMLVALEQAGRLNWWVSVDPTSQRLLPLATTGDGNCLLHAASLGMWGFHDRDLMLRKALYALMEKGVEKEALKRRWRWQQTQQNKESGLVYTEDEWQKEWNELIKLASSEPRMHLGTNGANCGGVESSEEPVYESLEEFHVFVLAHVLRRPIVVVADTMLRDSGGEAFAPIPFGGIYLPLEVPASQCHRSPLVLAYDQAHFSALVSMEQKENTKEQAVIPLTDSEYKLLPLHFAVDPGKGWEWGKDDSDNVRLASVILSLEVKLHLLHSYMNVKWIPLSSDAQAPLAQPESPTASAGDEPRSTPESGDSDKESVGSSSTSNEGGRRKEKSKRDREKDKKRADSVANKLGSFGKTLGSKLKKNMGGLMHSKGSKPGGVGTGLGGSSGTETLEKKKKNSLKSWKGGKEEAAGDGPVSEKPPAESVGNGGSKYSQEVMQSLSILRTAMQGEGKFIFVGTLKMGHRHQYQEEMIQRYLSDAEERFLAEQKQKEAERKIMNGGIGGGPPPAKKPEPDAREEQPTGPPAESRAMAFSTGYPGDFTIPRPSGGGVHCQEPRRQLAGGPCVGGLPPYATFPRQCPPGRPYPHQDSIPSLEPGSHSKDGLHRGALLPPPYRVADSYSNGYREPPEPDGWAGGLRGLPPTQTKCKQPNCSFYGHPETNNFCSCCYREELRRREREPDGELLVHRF
In outline:
as §1

A further test deals with PRPF8 (UniProt Q6P2Q9). The method, boiled down: as §1
Another test has as its target T3, PSMD7 (UniProt P51665).
T3 sequence (whole entry): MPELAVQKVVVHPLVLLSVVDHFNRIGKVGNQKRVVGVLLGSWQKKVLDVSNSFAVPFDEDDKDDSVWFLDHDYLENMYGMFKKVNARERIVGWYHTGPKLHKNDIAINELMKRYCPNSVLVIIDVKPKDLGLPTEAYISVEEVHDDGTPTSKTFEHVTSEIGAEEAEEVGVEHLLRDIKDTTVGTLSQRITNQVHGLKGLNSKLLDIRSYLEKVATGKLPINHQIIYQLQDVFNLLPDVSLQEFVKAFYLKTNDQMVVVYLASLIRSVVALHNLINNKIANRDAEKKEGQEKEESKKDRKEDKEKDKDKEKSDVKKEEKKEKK
The method, boiled down: as §1

The next test has as its target UCHL1 (UniProt P09936). In outline: as §1
The next test has as its target T4, UCHL3 (UniProt P15374).
T4 sequence (whole entry): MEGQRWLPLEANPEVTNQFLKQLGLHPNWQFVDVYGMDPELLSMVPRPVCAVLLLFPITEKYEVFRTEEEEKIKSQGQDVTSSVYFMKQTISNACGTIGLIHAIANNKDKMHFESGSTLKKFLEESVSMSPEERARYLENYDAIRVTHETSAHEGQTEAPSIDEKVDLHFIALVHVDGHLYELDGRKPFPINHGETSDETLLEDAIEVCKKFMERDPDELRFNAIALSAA
The method, boiled down:
as §1

In the next test the target is T5, UCHL5 (UniProt Q9Y5K5).
T5 sequence (whole entry): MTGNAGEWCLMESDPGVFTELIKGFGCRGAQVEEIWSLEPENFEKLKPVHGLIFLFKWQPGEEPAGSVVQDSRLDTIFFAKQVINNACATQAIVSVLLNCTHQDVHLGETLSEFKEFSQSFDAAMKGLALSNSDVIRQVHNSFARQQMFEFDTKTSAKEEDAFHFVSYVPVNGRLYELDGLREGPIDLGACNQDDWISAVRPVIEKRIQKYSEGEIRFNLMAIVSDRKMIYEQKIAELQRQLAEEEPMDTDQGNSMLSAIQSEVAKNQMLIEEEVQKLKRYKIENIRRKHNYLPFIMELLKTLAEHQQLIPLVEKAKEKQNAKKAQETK
In outline:
as §1

The next test deals with USP10 (UniProt Q14694). In outline: as §1
Sequence of USP10 (Q14694 whole entry): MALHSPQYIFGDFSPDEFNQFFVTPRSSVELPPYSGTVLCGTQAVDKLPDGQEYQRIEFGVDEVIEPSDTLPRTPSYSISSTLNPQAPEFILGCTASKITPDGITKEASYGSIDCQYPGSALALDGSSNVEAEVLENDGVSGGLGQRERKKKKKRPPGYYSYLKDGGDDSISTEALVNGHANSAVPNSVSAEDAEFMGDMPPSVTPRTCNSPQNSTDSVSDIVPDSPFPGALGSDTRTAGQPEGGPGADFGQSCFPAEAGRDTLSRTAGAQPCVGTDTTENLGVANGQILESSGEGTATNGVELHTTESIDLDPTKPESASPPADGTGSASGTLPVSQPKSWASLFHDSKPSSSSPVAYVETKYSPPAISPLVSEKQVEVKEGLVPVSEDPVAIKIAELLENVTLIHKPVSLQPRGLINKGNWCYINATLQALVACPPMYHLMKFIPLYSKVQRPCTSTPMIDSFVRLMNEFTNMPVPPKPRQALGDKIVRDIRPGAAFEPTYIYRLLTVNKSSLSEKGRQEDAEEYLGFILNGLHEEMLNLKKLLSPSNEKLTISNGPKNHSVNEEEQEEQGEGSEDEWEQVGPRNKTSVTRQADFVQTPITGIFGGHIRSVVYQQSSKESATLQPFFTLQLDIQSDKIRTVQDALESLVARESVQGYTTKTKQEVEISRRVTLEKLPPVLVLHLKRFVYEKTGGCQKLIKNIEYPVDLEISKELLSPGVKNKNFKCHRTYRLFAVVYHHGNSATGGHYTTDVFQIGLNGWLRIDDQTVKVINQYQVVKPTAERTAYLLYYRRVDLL
In another test the target is T6, USP15 (UniProt Q9Y4E8).
T6 sequence (whole entry): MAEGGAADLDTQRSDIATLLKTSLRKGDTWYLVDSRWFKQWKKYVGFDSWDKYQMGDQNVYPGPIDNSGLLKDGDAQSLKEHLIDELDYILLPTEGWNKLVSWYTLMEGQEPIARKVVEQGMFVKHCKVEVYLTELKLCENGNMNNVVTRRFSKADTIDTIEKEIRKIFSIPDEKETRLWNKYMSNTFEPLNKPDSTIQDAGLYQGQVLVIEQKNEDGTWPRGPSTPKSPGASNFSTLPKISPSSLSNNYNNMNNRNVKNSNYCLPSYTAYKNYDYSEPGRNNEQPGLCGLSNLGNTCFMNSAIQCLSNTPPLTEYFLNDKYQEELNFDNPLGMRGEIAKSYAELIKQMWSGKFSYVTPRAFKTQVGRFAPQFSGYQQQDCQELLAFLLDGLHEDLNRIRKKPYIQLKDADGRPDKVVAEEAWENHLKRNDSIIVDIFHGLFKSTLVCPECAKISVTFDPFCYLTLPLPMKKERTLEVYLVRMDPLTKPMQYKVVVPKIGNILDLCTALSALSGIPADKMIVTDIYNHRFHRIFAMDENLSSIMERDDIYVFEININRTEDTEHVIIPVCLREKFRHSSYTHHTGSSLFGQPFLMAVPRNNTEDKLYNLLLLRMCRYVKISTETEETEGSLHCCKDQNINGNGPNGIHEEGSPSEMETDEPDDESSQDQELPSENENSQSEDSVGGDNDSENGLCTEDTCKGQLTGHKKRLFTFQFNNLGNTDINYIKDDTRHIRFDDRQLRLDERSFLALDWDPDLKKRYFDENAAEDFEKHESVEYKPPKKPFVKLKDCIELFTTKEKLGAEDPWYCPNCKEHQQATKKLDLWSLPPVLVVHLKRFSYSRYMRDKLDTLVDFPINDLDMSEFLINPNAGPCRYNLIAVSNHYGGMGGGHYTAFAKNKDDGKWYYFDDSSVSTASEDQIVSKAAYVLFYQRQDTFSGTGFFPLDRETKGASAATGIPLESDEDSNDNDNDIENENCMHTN
In outline: as §1

For a further test, the target named is USP16 (UniProt Q9Y5T5). The method, boiled down:
as §1

Sequence of USP16 (Q9Y5T5 whole entry, looked up): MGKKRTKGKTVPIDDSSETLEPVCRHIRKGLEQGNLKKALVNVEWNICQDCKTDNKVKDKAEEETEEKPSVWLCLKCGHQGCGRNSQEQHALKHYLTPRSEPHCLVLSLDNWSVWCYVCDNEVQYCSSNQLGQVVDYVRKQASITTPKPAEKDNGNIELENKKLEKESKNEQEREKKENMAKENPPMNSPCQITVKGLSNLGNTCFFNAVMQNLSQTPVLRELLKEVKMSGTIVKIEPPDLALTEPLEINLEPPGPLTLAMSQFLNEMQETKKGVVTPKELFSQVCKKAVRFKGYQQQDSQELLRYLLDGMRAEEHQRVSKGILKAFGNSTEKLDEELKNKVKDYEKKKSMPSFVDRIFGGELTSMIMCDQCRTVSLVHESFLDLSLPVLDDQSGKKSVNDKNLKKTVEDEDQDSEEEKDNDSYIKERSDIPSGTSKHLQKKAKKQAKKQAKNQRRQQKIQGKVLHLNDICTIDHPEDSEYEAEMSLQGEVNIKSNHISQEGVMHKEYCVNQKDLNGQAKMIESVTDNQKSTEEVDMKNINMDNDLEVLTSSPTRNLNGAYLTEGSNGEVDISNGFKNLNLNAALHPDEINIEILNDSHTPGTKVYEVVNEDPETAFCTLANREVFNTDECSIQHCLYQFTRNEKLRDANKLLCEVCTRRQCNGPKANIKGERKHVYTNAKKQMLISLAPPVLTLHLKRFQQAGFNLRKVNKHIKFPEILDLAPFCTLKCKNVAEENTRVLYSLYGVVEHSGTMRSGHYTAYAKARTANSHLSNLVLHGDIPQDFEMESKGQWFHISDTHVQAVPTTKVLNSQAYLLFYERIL
Sequence of UCHL1 (P09936 whole entry, looked up): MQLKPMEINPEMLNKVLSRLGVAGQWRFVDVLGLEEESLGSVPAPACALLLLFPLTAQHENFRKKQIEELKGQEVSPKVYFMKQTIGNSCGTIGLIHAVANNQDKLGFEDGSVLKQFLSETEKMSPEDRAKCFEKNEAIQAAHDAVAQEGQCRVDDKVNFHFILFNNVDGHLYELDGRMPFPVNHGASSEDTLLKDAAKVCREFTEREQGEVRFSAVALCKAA

As to `Cc1nc(-c2cccc(NC(=O)CCl)c2)cs1`, the “log2 ratio of Biotin-Ahx-Ub-VS probe labelling” value (“log2 ratio” below) with OTUD6B is -0.247; with OTUD7B, -0.69; in the test with PRPF8 it was 0.052; with PSMD7, -0.167; with UCHL1, -0.133; with UCHL3, -0.844. In addition, the “log2 ratio” value was -0.43 with UCHL5, -0.202 with USP10, -0.235 in the test with USP15 and -0.418 in the test with USP16.
Take `Cc1ccc(CN(C)C(=O)CCl)o1`: the “log2 ratio” value in the test with OTUD6B is 0.0695; in the test with OTUD7B it was -0.158; with PRPF8, -0.0488; with PSMD7 it was 0.0152; in the test with UCHL1, -1.38 (active); with UCHL3, 0.611. The “log2 ratio” value with UCHL5 was -0.238; with USP10, -0.157; with USP15, -0.201; in the test with USP16, -0.0354.
In the case of `O=C(CCl)N1CCc2ccccc2C(O)C1` (stereo not given), the “log2 ratio” value with OTUD6B was -0.357; with OTUD7B it was -1.21 (active); in the test with PRPF8 it was 0.137; with PSMD7, -0.212; with UCHL1 it was -1.58 (active); in the test with UCHL3, -0.197. The “log2 ratio” value in the test with UCHL5 was -0.317; with USP10, -0.14; in the test with USP15, -0.392; with USP16, 0.132.
With `Cc1cccc(C)c1NC(=O)CCl`, the “log2 ratio” value with OTUD6B was -0.307; with OTUD7B it was -0.52; with PRPF8, -0.0544; in the test with PSMD7 it was -0.245; with UCHL1, -1.48 (active); with UCHL3, 0.0922. The “log2 ratio” value with UCHL5 is -0.309; in the test with USP10 it was -0.108; in the test with USP15, -0.203; in the test with USP16, -0.0305.
Consider `O=C(CCl)NC1CCS(=O)(=O)c2ccccc21` (stereo not given), for which the “log2 ratio” value in the test with OTUD6B is -0.258; in the test with OTUD7B, -1.79 (active); with PRPF8, -0.00882; with PSMD7, -0.335; with UCHL1, -1.81 (active); with UCHL3, 0.125. In addition, the “log2 ratio” value with UCHL5 was -0.554; in the test with USP10 it was 0.0657; with USP15, -0.242; with USP16, -0.0991.
As for `O=C(CCl)NCCC1COCCO1` (stereo not given), the “log2 ratio” value was -0.0161 with OTUD6B; -0.0714 with OTUD7B; -0.0389 with PRPF8; -0.237 in the test with PSMD7; -1.39 (active) in the test with UCHL1; 0.227 in the test with UCHL3. The “log2 ratio” value with UCHL5 was -0.221; in the test with USP10, -0.143; with USP15, 0.0547; in the test with USP16, -0.519.
Consider `CC(O)CC1CCN(C(=O)CCl)CC1` (stereo not given), for which the “log2 ratio” value was -0.0339 with OTUD6B; -0.302 in the test with OTUD7B; 0.0532 with PRPF8; -0.0764 with PSMD7; -1.53 (active) with UCHL1; 0.294 in the test with UCHL3. Also, the “log2 ratio” value with UCHL5 was -0.019; with USP10, -0.0376; with USP15, -0.0583; with USP16, -0.771.

The record behind these values is the supplement of paper PMC11732987, “Enantioselective OTUD7B fragment discovery through chemoproteomics screening and high-throughput optimisation” (Communications Chemistry, 2025).
